Here are results for 57 molecules from ChEMBL document CHEMBL3988442, “University of Dundee, Small-Polar-MMV Screening Library” (2021).

Structures are written as SMILES. Hit rate of the full screen: of about 48,000 compounds, about 13,000 (27%) showed an effect of 50% or more. The list shows a part of the results.

The assay concerns Wolbachia pipientis. The experiment in a line: Anti-Wolbachia Cell-Based Screen. The class given is functional. Further details: scale not given: in the data most compounds retested in dose-response had high values. The following applies: 5 µM.
As for `CCOCCn1nc(C)cc1C(=O)N1C[C@@H](C)[C@](O)(C2CC2)C1`, the “Percent Effect” value is recorded as -17.93%.
For `CC(=O)NCC(=O)N(CCc1ccccc1)C1CCOC1` (configuration not stated), the “Percent Effect” value is listed as 3.358%.
Take `Cc1nccc(N[C@H]2CN(CCS(C)(=O)=O)C[C@@H]2C2CC2)n1`: the “Percent Effect” value was -10.57%.
Regarding `CC(=O)N1CCCC1c1cc(N2CCN(CC3CC3)CC2)cc(C)n1` (configuration not stated), the “Percent Effect” value worked out at 101%.
As to `COCC1CN(C(=O)COc2ccccc2C)Cc2ncn(C)c21.O=C(O)C(F)(F)F` (configuration not stated), the “Percent Effect” value is -9.212%.
As for `Cn1nc(CNC(=O)c2cccc(C(F)(F)F)c2)c2c1CCOC2`, the “Percent Effect” value was 111.4%.
In the case of `CNS(=O)(=O)CC1CCCN1c1ccccn1` (configuration not stated) it was -17.04%; in that of `CC(C)OC(=O)NCc1ccc(NCc2cnn(C(C)(C)C)c2)cc1`, 104.7%.
Regarding `Cc1[nH]ccc1C(=O)N1CCC(c2nnc(Cn3ccnc3)n2C)CC1`, the “Percent Effect” value is given as 6.251%.
With `CC(C)CN1CC2(CCN(C(=O)C3CSC(C)(C)C(=O)N3)CC2)CC1=O` (configuration not stated), the “Percent Effect” value was -2.858%.
In the case of `N#Cc1cccc(C(=O)N2CCc3ncc(Cn4cccn4)n3CC2)c1` it was -16.45%; in that of `Cc1ccccc1C(=O)N1C[C@@H]2C[C@@H](C)O[C@@H]2C1`, -6.005%; in that of `O=C(CC(F)(F)F)N1C[C@@H]2CC[C@H](C1)N(Cc1ccccc1)C2=O`, -3.015%.
In the case of `Cc1cc(C(=O)N2CCC3(CC2)CN(CCN(C)C)C(=O)O3)nc(C)n1` it was -4.106%.
`O=C(CO)N1CC[C@@H](N2CCN(c3ccccc3F)CC2)[C@H](O)C1`: the “Percent Effect” value is 5.557%.
Consider `Cc1ccsc1C(=O)N1CCCn2c(nc(CN(C)C)cc2=O)C1.O=C(O)C(F)(F)F`, for which the “Percent Effect” value is -10.18%.
`COc1c(CNCc2ccc(S(C)(=O)=O)cc2)c(C)nn1C`: the “Percent Effect” value stood at 139.8%.
In the case of `CC(=O)N1CCC(C)(c2nc(C)no2)CC1`, the “Percent Effect” value worked out at 134.3%.
On to `Cc1nccc(N2C[C@@H](CN3CCCC3)[C@@H](CO)C2)n1`, for which the “Percent Effect” value is recorded as 109.4%.
For `Cc1cccc(C(=O)Nc2ccc(OC3CCN(C)CC3)cc2)c1`, the “Percent Effect” value is -4.145%.
For `Fc1ccc(Cc2cccc(C3CCN(C4CCOCC4)CC3)n2)cc1`, the “Percent Effect” value is 122.8%.
`CNC(=O)CCN1CCCC1c1ccccc1Br` (configuration not stated): the “Percent Effect” value is 10.79%.
As for `c1ccc(-n2nnnc2CN2CCCC(Cn3cncn3)C2)cc1` (configuration not stated), the figure is 0.4093%.
Take `CCC[C@H]1CN(c2nc(CO)cs2)C[C@@H]1NC(=O)C1CCC1`: the “Percent Effect” value is listed as 94.3%.
With `COCCOCC(=O)N(C)Cc1ccc(OCc2cccs2)cc1`, the “Percent Effect” value is 0.8009%.
On to `Cc1n[nH]c(C2CN(CCNC3CCCCC3)CCO2)n1` (configuration not stated), for which the “Percent Effect” value is on record as 13.35%.
With `O=c1[nH]c2c(c(=O)n1C1CCCCC1)CCC2NCCc1ccccc1` (configuration not stated), the “Percent Effect” value is reported as 24.49%.
For `CN(C)C1CCN(c2cc(-c3ccccc3)nc3ccnn23)C1` (configuration not stated), the “Percent Effect” value is -6.733%.
With `CCOc1ncccc1NC(=O)N1CCc2ccccc2C1`, the “Percent Effect” value is listed as -0.7073%.
On to `Cc1c(C(=O)NCC(F)(F)F)nnn1-c1ccccc1Cl`, for which the “Percent Effect” value is on record as -14.83%.
Turning to `CC(=O)N(CCc1nc(-c2cc(C(N)=O)co2)cs1)C(C)C`, the “Percent Effect” value is -2.269%.
Consider `CN(C)c1cc2c(nn1)CCN(C(=O)Cc1noc3ccccc13)C2`, for which the “Percent Effect” value came out at 12.15%.
As for `CC(C)(C)C(=O)NCCNc1cc(N2CCCC2)ncn1`, the figure is -0.9567%; as for `CN(C)CC1(O)CCCN(c2noc(-c3ccccc3)n2)CC1` (configuration not stated), -6.371%; as for `CN(C(=O)c1ccccc1NCC(=O)O)C(C1CC1)C1CC1`, 114.3%.
As for `Cc1ccc(NC(=O)NCC2(N3CCOCC3)CCSC2)c(C)c1` (configuration not stated), the figure is -11.49%; as for `Cc1cccc(CN2C[C@@H](CN3CCCN(C)CC3)[C@@H](CO)C2)n1`, 16.72%; as for `CN1CCOC(C(=O)N2CCC3(CCCC3)CC2)C1` (configuration not stated), -33.61%.
As for `CC(C)(C)C(C#N)NC(=O)c1ccc(Oc2cccnc2)cc1` (configuration not stated), the “Percent Effect” value is on record as 2.212%.
As to `O=C(Cc1ccc2c(c1)OCCO2)N1CCCC(n2cccn2)C1` (configuration not stated), the “Percent Effect” value is given as 7.45%.
As for `COC(=O)N1CC2=CC(C)(C)COc3ccc(OC)c(c32)C1`, the “Percent Effect” value was found to be 125.4%.
`Cc1cc(O)cc(=O)n1CCCC(=O)Nc1n[nH]c2cc(Br)ccc12`: the “Percent Effect” value is on record as 109.7%.
As for `Cc1nc(C)n(CC2CN(CCOc3ccccc3F)CCO2)n1` (configuration not stated), the figure is 5.326%.
As for `CCn1nc(C(=O)N2CCCC(n3cncn3)C2)ccc1=O` (configuration not stated), the “Percent Effect” value is reported as -5.268%.
As for `O=C(NC[C@@H]1CCCN1)c1cc(COc2cccc(C(F)(F)F)c2)[nH]n1`, the figure is 1.903%; as for `CN(c1c(F)cccc1F)S(=O)(=O)c1cc2c(c(C(=O)O)c1)OCCO2`, 7.763%; as for `Cc1nsc(NC(=O)NC2CCOCC2)n1`, 5.232%.
For the molecule `Cc1ccc(CNC2CCc3nc(C(C)C)nn3C2)o1` (configuration not stated), the “Percent Effect” value amounted to 110.7%.
As to `Cc1nnc(SCCNC(=O)c2cc(S(N)(=O)=O)ccc2F)s1`, the “Percent Effect” value was 5.633%.
As for `CCc1n[nH]c(C2CN(CCc3ccncc3)CCO2)n1` (configuration not stated), the figure is 1.737%; as for `Cc1noc(C)c1CN1C[C@@H]2CC[C@H](C1)N(Cc1cc(F)cc(F)c1)C2`, 3.369%.
Consider `N#Cc1ccc(N2CCCC(CO)(CCOc3ccccc3)C2)nc1` (configuration not stated), for which the “Percent Effect” value was -8.429%.
Turning to `O=C(N1CCOCC1)[C@@]12CCO[C@@H]1CCN(Cc1cccc(F)c1)C2.O=C(O)C(F)(F)F`, the “Percent Effect” value was found to be 102.7%.
In the case of `Cc1nc(-c2nc(C(=O)NC3CC3)c3ccccn23)cn1C(C)C`, the “Percent Effect” value is 96.1%.
With `Cc1c(C(=O)NC2CC(C)(C)NC(C)(C)C2)cnn1-c1ccc(F)cc1`, the “Percent Effect” value is on record as -13.93%.
Consider `COCCNC(=O)NC(C)COc1ccc(F)cc1F` (configuration not stated), for which the “Percent Effect” value turned out to be 119.4%.
Take `Cc1cnc(CN(C)C2CCN(CCc3cnn(C)c3)C2)o1` (configuration not stated): the “Percent Effect” value was -1.466%.
